Measurements taken from PubChem BioAssay (NCI).
Values joined by “and” are separate entries in the source; they are usually repeats but may differ in a detail not shown here. Equal values may be shown once. The panel holds about 83,000 compounds, 20% with a hit somewhere; the sample as a whole holds those more often.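 The test compound was applied at a single concentration to cells in 96-well plates for 48 hours, and percent growth was recorded.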 Active and inactive are the calls of the source.

The molecules below were run on CAKI-1 renal (assay: NCI-60 one-dose screen, 48 h (100 = growth as untreated, 0 = no growth, -100 = all killed)). Settings: 10 µM.
Method: Growth inhibition of the CAKI-1 human tumor cell line is measured as a screen for anti-cancer activity. Cells are grown in 96 well plates and exposed to the test compound for 48 hours. Compounds are tested at a single concentration, which is 10^-5 M for most compounds. The reported endpoint is percent growth (GI% or GIPRCNT), where numbers from 0 - 100% represent growth inhibition, and numbers from -100% - 0 represent cell death. For example, a value of 40 represents 60% growth inhibition. A value of 0 means no net growth occurred over the course of the experiment. A value of -40 indicates 40% of cells at the beginning of the experiment died by the end of the experiment. A value of -100 means all cells are dead at the end of the experiment.
NCI-60 Human Tumor Cell Lines Screen was performed using the standard one-dose NCI protocol, which is described in more detail at https://dtp.cancer.gov/discovery_development/nci-60/default.htm.
Compounds with GIPRCNT values below 10 were considered active. Activity score was based on GIPRCNT using the following formula: […]
Score is 0 for GIPRCNT values of 100 or above, 50 for GIPRCNT values of 0, and 100 for GIPRCNT values of -100.

Structure (SMILES)	growth
CC(C)(C)c1cc(NC(=O)Cc2ccc(-c3cnc4cc(-c5cnn(CCN6CCOCC6)c5)ccc4n3)cc2)no1	1.21% (active)
Cc1[nH]c(-c2nc3ccccc3[nH]2)c(C)c1C(=O)NC(C)C1CCCCC1 (stereo not given)	85.8% (inactive)

Same assay, conditions: 10 µM unless noted

Structure (SMILES)	growth
Nc1ccccc1Nc1ccccc1	73.3% (inactive)
C[N+](C)(C)CN1C(=O)c2ccccc2C1=O	94.4% (inactive)
O=C(O)CCCCc1ccc([N+](=O)[O-])cc1	107% (inactive) and 102% (inactive)
CN(Cc1ccccc1)Cc1ccccc1	93.9% (inactive)
Cn1c(=O)n(-c2ccc(C(C)(C)C#N)cc2)c2c3cc(-c4cnc5ccccc5c4)ccc3ncc21	5.77% (active) and -2.85% (active)
Cc1cc(N=Nc2ccc(C)c(N=Nc3cc(C)c(N)cc3N)c2)c(N)cc1N	78.2% (inactive) and 78.7% (inactive)
O=[N+]([O-])c1ccc(Oc2ccccc2)cc1	93.4% (inactive) and 126% (inactive)
Cc1cc(O)c(C(C)C)cc1S(=O)(=O)O (tested in a mixture with another compound)	67.7% (inactive) and 12.1% (inactive) and 74.4% (inactive)
COc1ccccc1/C=N\N=C(N/N=C/c1ccccc1OC)N/N=C/c1ccccc1OC	43.6% (inactive) and 33.7% (inactive)
O=C(CCl)c1ccc2c(c1)Nc1ccccc1S2	98.4% (inactive)
Cc1ccc(-c2noc(C)n2)cc1	94.5% (inactive)
Cc1cccc(/C=C\C(=O)c2ccc(Cl)cc2)c1	90.1% (inactive) and 85.1% (inactive)
CC1=C(/C=C/C(C)=C/C=C/C(C)=C/C(=O)Nc2ccc(O)cc2)C(C)(C)CCC1	47% (inactive)
CNC(=O)c1cccc(-c2ccc3c(N4CCOC[C@@H]4C)nc(N4CCOC[C@@H]4C)nc3n2)c1	9.85% (active) and -15.3% (active)
CC(C)(C)c1ccc(O)c(CNC2CCCCC2)c1	111% (inactive) and 97.5% (inactive)
COc1ccc(NC(=S)Nc2ccccn2)cc1	89.3% (inactive)
COc1ccc(Cn2c(NCCN=C(N)N)nc(=O)n(Cc3ccc(F)cc3)c2=O)cc1	95.2% (inactive) and 86.5% (inactive)
OCCN1CCN(CCO)CC1	104% (inactive) and 81.4% (inactive) and 120% (inactive)

Structure (SMILES)	growth
OC(COc1cccc2ccccc12)CN1CCN(c2ccc(Cl)cc2)CC1 (stereo not given)	85.5% (inactive)
COC(=O)/C=C/c1cc(O)c2c(c1)C(C(=O)OC)C(c1ccc(O)c(O)c1)O2 (stereo not given)	17.5% (inactive) and 18.5% (inactive)
CN(C)CCC(=O)c1ccc(Cl)cc1	102% (inactive) and 106% (inactive)
COc1cc2c(Nc3ccc(Cl)c(Cl)c3F)ncnc2cc1OCC1C[C@@H]2CN(C)C[C@@H]2C1 (stereo not given in full)	-77.2% (active) and -2.69% (active)
Cc1n[nH]c(=O)n(/N=C\c2c[nH]c3ccccc23)c1=O	98.4% (inactive)
O=C(Oc1cccc(OC(=O)c2ccccc2)c1)c1ccccc1	102% (inactive) and 96.7% (inactive)
O=C(O)C1C2C=CC(C2)C1C(=O)O (stereo not given)	98.2% (inactive) and 7.77% (active) and 98.7% (inactive)
Cc1c(Cl)cccc1NCN1C(=O)c2ccccc2C1=O	94.4% (inactive)
CN1CCN(Cc2occc(=O)c2O)CCN(C)CCN(Cc2occc(=O)c2O)CC1	99.7% (inactive) and 42.1% (inactive)
O=C1c2c(O)cc(O)cc2OC(c2ccc(O)c(O)c2)C1O (stereo not given)	118% (inactive)
O=S(=O)(Nc1ccccc1)C1CCCCC1	86.5% (inactive) and 98.7% (inactive)
Nc1cc(-c2cccc(OC(F)(F)F)c2)nc2ccc(N3CCCC3)cc12	30.7% (inactive) and 35.3% (inactive) and 41.7% (inactive)
CCN(CC)CCCC(CNc1ccnc2cc(Cl)ccc12)c1ccc(Cl)cc1 (stereo not given)	-64.4% (active) and -63.6% (active)
CC(C(=O)O)n1cc(C#N)c(=O)[nH]c1=O (stereo not given)	86.5% (inactive) and 93.1% (inactive)
Oc1c(CN2CCCCC2)ccc2cccnc12	2.08% (active)
Cc1ccc(S(=O)(=O)Nc2nc3ccccc3nc2Nc2ccc3nsnc3c2)cc1	59.2% (inactive) and 31.3% (inactive)
O=C=NC(c1ccccc1)(c1ccccc1)c1ccccc1	91.7% (inactive)
O=C1c2ccccc2C(=O)c2c(NCCNCCO)ccc(NCCNCCO)c21	19.8% (inactive) and 50.9% (inactive) and 35.4% (inactive)

Same assay, conditions: 30 µM

Structure (SMILES)	growth
CC(C)(C)c1cc(NC(=O)Cc2ccc(-c3cnc4cc(-c5cnn(CCN6CCOCC6)c5)ccc4n3)cc2)no1	3.67% (active)

Same assay, conditions: 100 µM

Structure (SMILES)	growth
Cc1[nH]c(-c2nc3ccccc3[nH]2)c(C)c1C(=O)NC(C)C1CCCCC1 (stereo not given)	-97.2% (active)
